# PubChem BioAssay (NCATS)
# Records with an inconclusive call do not appear. Where a call stands in place of a potency, no number is given. The source made the active and inactive calls. The call rests on the fitted dose curve; in most records, active means well fitted curve in the direction sought with a large enough effect; inconclusive means small, poorly fitted or top-dose-only effect, or another doubt; inactive means no such curve, though single readings can be large; an effect the other way counts as inactive or inconclusive.
# How the values were obtained:
# [1] = tested on: Zika virus NS2B-NS3 protease (linked construct); assay: Confirmatory screen NINDS AMC qHTS for Zika virus inhibitors (AID 1347152); details: Purified linked NS2B-NS3, AMC substrate fluorescence; series mostly up to 56.6 µM;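 further: AMC fluorescence gain from cleaved Bz-Nle-KRR-AMC substrate over 15 min; top concentration of the series differs between compounds; nearly all actives have a fitted effect of over 70% in size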
# Summary of the method: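 Linked NS2B-NS3 protease, 1 nM, in 10 mM Tris-HCl pH 8.0, 0.01% Tween 20; compounds preincubated 15 min at room temperature. Nle-KRR-AMC 10 microM (Km 18.3 µM); 15-min fluorescence change (340/450 nm) fitted to 4-parameter Hill.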
# [2] = tested on: Zika virus NS2B-NS3 protease (unlinked complex); assay: Confirmatory screen GU AMC qHTS for Zika virus inhibitors (AID 1347153); details: Recombinant NS2B-NS3 protease, AMC substrate fluorescence; series mostly up to 57.1 µM; further: nearly all actives have a fitted effect of over 70% in size
# Summary of the method: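 Noncovalent NS2B hydrophilic domain/NS3 protease complex (25 nM) in 10 mM Tris-HCl pH 8.0, 0.01% Tween 20 was preincubated 15 min at room temperature with compounds. Then 10 µM AMC substrate (Km 18.3 µM) was added; fluorescence was read over 15 min and fitted to a 4-parameter Hill equation.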
# [3] = Confirmatory screen NINDS Rhodamine qHTS for Zika virus inhibitors (AID 1347161); details: purified enzyme assay, Rhodamine110 substrate fluorescence, 15 min; series mostly up to 114 µM; further: nearly all actives have a fitted effect of over 60% in size; further: potency means the concentration at half of the fitted maximal effect
# Summary of the method: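 In 10 mM Tris-HCl pH 8.0 containing 0.01% Tween 20, linked NS2B-NS3 protease (25 nM final) is exposed to test compounds for 15 min. Cleavage of 1.5 microM Rhodamine110 substrate is tracked by fluorescence over 15 min.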
# [4] = Vero cells viability qHTS for Zika virus inhibitors (AID 1347167); details: cytotoxicity counter-screen (Zika); series mostly up to 91.6 µM
# Summary of the method: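 Compounds were tested in concentration series on cells grown in DMEM containing 4% FBS. After 24 to 48 hours, cellular ATP was measured by luminescence with CellTiter Glo.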
# [5] = tested on: Zika virus NS2B-NS3 protease; assay: Primary screen GU AMC qHTS for Zika virus inhibitors (AID 1347154); details: Zika NS2B-NS3 unlinked protease, AMC fluorogenic substrate; series mostly up to 54.1 µM; further: nearly all actives have a fitted effect of over 70% in size; further: potency means the concentration at half of the fitted maximal effect
# Summary of the method: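 Fluorogenic AMC-substrate cleavage by noncovalent NS2B-NS3 protease complex (25 nM, pH 8.0 Tris buffer with Tween 20) followed for 15 minutes at room temperature (~20% conversion). Percent inhibition from ex340/em450 signal change, fitted by 4-parameter Hill equation.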
# [6] = tested on: Zika virus NS2B-NS3 protease (linked construct); assay: Primary screen NINDS Rhodamine qHTS for Zika virus inhibitors (AID 1347160); details: purified NS2B-NS3 protease, Rhodamine110 substrate fluorescence; series mostly up to 57.1 µM; further: nearly all actives have a fitted effect of over 55% in size
# Summary of the method: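 Purified linked NS2B-NS3 protease (NS2B hydrophilic domain joined to NS3 protease by flexible linker), 25 nM in 10 mM Tris-HCl pH 8.0, 0.01% Tween 20. Compounds titrated, 15 min preincubation at room temperature; 1.5 microM Rhodamine110 substrate, FITC fluorescence change over 15 min.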
# [7] = tested on: Zika virus NS2B-NS3 protease (unlinked complex); assay: Primary screen GU Rhodamine qHTS for Zika virus inhibitors: Unlinked NS2B-NS3 protease assay (AID 1347159); details: Recombinant ZIKV NS2B-NS3 protease, Rhodamine110 substrate fluorescence; series mostly up to 107 µM; further: nearly all actives have a fitted effect of over 60% in size
# Summary of the method: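 Noncovalent NS2B hydrophilic domain–NS3 protease domain complex (25 nM) preincubated 15 min at room temperature with compounds (up to 114 microM) in 10 mM Tris-HCl pH 8.0, 0.01% Tween 20; 1.5 microM Rhodamine110 substrate added, fluorescence change over 15 min fitted to Hill equation.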
# [8] = Confirmatory screen GU Rhodamine qHTS for Zika virus inhibitors qHTS (AID 1347157); details: purified enzyme assay, Rhodamine110 substrate fluorescence, 15 min; further: potency means the concentration at half of the fitted maximal effect; nearly all actives have a fitted effect of over 70% in size
# Summary of the method: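 A qHTS format was used, with compound concentrations ranging up to 114 microM. Each compound was preincubated with 25 nM NS2B-NS3 protease, and the substrate was then added at 1.5 microM. Curves were fitted with a 4-parameter Hill model.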
# [9] = target: Lysine-specific demethylase 5B (Homo sapiens) (UniProt Q9UGL1); assay: Optimization screen for KDM5B Histone Demethylases FDH coupled qHTS against the LOPAC library (AID 1347166); details: KDM5B demethylation, FDH-coupled NADH fluorescence (FDH is formaldehyde dehydrogenase); series mostly up to 57.5 µM
# Lysine-specific demethylase 5B (Homo sapiens), sequence (Q9UGL1 whole entry, looked up): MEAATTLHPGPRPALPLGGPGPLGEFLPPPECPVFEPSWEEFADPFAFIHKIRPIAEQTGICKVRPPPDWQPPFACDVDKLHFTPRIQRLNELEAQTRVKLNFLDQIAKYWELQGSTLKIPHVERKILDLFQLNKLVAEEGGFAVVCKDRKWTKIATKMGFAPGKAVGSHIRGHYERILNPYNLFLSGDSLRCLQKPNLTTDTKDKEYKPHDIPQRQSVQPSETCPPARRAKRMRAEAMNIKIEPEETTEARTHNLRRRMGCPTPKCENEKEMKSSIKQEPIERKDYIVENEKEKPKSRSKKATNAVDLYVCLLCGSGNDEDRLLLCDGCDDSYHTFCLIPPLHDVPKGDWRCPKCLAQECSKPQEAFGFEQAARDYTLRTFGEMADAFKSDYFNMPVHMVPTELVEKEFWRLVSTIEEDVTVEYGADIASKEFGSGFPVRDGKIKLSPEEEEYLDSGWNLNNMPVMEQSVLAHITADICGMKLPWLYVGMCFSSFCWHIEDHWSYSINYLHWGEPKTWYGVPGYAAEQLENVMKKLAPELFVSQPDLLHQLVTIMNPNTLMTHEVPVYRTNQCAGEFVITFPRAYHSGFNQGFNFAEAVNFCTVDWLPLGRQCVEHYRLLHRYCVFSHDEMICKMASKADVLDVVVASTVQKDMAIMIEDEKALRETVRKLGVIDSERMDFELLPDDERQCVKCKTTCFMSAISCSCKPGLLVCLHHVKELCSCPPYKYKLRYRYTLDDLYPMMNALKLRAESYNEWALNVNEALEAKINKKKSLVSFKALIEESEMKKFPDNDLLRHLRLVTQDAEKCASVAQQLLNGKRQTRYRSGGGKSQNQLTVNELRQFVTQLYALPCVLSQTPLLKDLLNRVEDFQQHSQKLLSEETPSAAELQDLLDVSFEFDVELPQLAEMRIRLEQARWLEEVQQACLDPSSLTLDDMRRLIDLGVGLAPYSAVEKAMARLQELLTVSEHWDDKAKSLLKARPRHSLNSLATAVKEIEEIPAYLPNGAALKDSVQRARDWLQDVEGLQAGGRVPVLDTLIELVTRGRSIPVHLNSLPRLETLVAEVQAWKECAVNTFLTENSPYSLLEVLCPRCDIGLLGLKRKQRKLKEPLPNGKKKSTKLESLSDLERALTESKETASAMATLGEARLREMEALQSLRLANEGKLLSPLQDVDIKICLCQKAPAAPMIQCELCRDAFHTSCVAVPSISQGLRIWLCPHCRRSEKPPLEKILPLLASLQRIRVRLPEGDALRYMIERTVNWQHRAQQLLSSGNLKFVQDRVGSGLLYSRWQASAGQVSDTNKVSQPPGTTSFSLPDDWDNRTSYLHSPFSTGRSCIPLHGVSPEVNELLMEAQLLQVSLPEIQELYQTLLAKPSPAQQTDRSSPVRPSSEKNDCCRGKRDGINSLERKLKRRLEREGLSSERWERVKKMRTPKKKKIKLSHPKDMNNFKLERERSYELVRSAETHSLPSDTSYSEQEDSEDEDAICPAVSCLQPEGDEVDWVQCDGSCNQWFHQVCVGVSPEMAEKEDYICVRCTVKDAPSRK
# Summary of the method: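 KDM5BDeltaAP (200nM final) preincubated 10 min with compound, then 12.5uM H3K4Me3, 25uM a-ketoglutarate, ascorbate, Fe(II), NAD+ and FDH added; 50mM HEPES pH 7.5, 0.01% Tween-20. NADH fluorescence (340/450 nm) change over 30 min, room temperature.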
smiles,measurement,setting,value
Oc1ccc([C@H]2CNCc3c2ccc(O)c3O)cc1O,outcome,[1],inactive
same,outcome,[2],inactive
same,Potency,[3],inactive
same,outcome,[4],inactive
CC(C)=CCN1CC[C@@]2(C)c3cc(O)ccc3C[C@@H]1[C@@H]2C,outcome,[4],inactive
CC(C)[N+](C)(CCC(C(N)=O)(c1ccccc1)c1ccccc1)C(C)C,Potency,[5],inactive
O=C(CCCCl)c1ccc(F)cc1,Potency,[5],inactive
CCN(CC)C(C)C(=O)c1ccccc1 (stereo not given),Potency,[5],inactive
CN(C)CCc1c[nH]c2ccccc12,outcome,[6],inactive
CCCOC(=O)Cc1ccc(OCC(=O)N(CC)CC)c(OC)c1,Potency,[5],inactive
same,outcome,[7],inactive
O=C(O)CCCCCCNC1c2ccccc2CCc2ccccc21,Potency,[5],inactive
same,outcome,[7],inactive
same,outcome,[6],inactive
Oc1ccc2[nH]cc(CCCCN3CC=C(c4ccccc4)CC3)c2c1,Potency,[5],inactive
CCc1cc(OC)c(C[C@H](C)N)cc1OC,Potency,[5],inactive
CCCCC1C(=O)NC(=O)N(C2CCCCC2)C1=O (stereo not given),outcome,[6],inactive
CN(C)C(=S)SSC(=S)N(C)C,Potency,[5],inactive
C[C@]12CC[C@H]3[C@@H](CCC4=CC(=O)CC[C@@]43C)[C@@H]1CC[C@@H]2C(=O)O,Potency,[5],inactive
CCO[C@H]1O[C@@H]2OC3(C)CC[C@H]4[C@H](C)CC[C@@H]([C@H]1C)[C@@]24OO3,Potency,[5],inactive
C[C@H]1CNCCc2ccc(Cl)cc21,Potency,[5],inactive
Cc1nnc2n1-c1sc(CCC(=O)N3CCOCC3)cc1C(c1ccccc1Cl)=NC2,Potency,[5],inactive
COc1cc(CC(C)N)cc2c1OCO2 (stereo not given),Potency,[5],inactive
Cc1ccc([N+](=O)[O-])[c]2c1[O][Hg]2,Potency,[5],inactive
C#C[C@]1(O)C=C[C@H]2[C@@H]3CCC4=CC(=O)CC[C@@H]4[C@H]3CC[C@@]21CC,Potency,[5],inactive
COc1ccc2c(C(=O)c3ccc(Cl)cc3)c(C)n(CC(=O)O)c2c1,Potency,[5],inactive
same,outcome,[7],inactive
same,outcome,[6],inactive
O=C(N[C@@H]1N=C(c2ccccc2F)c2cccc3c2N(CC3)C1=O)c1cc2ccccc2[nH]1,Potency,[5],inactive
same,outcome,[7],inactive
CC[C@H]1C[C@H]2[C@@H]3CCC4=CC(=O)CC[C@@H]4[C@H]3CC[C@]2(C)[C@H]1O,Potency,[5],inactive
same,outcome,[7],inactive
same,outcome,[6],inactive
Nc1ccccc1C(=O)OCC(O)CO (stereo not given),Potency,[5],16.1 µM (active)
CCOC(=O)c1ncn2c1CN(C)C(=O)c1c(I)cccc1-2,Potency,[5],inactive
same,outcome,[7],inactive
same,outcome,[6],inactive
COc1cc(C[C@@H](C)N)c(OC)cc1Br,Potency,[5],inactive
C[N+]1(CCC(C(N)=O)(c2ccccc2)c2ccccc2)CCCCC1,Potency,[5],inactive
C[C@H](CN1CCOCC1)C(C(=O)N1CCCC1)(c1ccccc1)c1ccccc1,Potency,[5],inactive
Cc1nnc2n1-c1sc(CCc3ccc(CC(C)C)cc3)cc1C(c1ccccc1Cl)=NC2C (stereo not given),Potency,[8],44.1 µM (active)
same,outcome,[7],inactive
same,Potency,[3],44.1 µM (active)
CCC(OC(C)=O)C(CC(C)NC)(c1ccccc1)c1ccccc1 (stereo not given),Potency,[5],inactive
O=C(O)c1nn(Cc2ccc(Cl)cc2Cl)c2ccccc12,Potency,[5],inactive
same,outcome,[9],inactive
CCOC(=O)NC(C)(C)Cc1ccc(Cl)cc1,Potency,[5],inactive
same,outcome,[7],inactive
same,outcome,[6],inactive
CCC(=O)O[C@H]1CC[C@H]2[C@@H]3CCC4=CC(=O)CC[C@]4(C)[C@H]3CC[C@]12C,Potency,[5],inactive
NC(=O)OCCCc1ccccc1,Potency,[5],inactive
CN1C(=O)[C@@H](NC(=O)c2cc3ccccc3[nH]2)N=C(c2ccccc2)c2ccccc21,Potency,[5],inactive
C[C@]12CC[C@H](O)CC1=CC[C@@H]1[C@@H]2CC[C@]2(C)C(=O)CC[C@@H]12,Potency,[5],inactive
same,outcome,[7],inactive
same,outcome,[6],inactive
CCCC[N+]1(C)[C@@H]2CC(OC(=O)[C@H](CO)c3ccccc3)C[C@H]1[C@@H]1O[C@@H]12 (stereo not given in full),Potency,[5],inactive
same,outcome,[7],inactive
same,outcome,[6],inactive
CN1C(=O)CN=C(c2ccccc2)c2cc(Cl)ccc21,Potency,[5],inactive
CCOC(=O)c1cncn1C(C)c1ccccc1 (stereo not given),outcome,[7],inactive
same,outcome,[6],inactive
O=C(N[C@H]1N=C(c2ccccc2F)c2cccc3c2N(CC3)C1=O)c1cc2ccccc2[nH]1,outcome,[7],inactive
same,outcome,[6],inactive
CCS(=O)(=O)C(C)(C)S(=O)(=O)CC,Potency,[5],inactive
C[N+](C)(C)CCOC(=O)C(O)(c1ccccc1)c1ccccc1,Potency,[5],inactive
